# Data from PubChem BioAssay AID488969 (Vanderbilt High Throughput Screening Facility, 2010).
# Whole data set: some 110,000 compounds, median “z-score” near -0.1, cut for the highest 2% near 2. What follows is part of a selection rich in the highest values, with near analogues and random picks from the rest. Active and inactive are the calls of the source.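 Rule for the calls: active = z-score in the third read window above 3 or below -3; inactive = the rest.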
# Biological target: Metabotropic glutamate receptor 8 (Rattus norvegicus) (UniProt P70579)
# Experiment: rat mGluR8 modulators via GIRK flux, primary screen, cell-based, thallium flux, HTS (AID 488969)
# Conditions: HEK293 rat mGluR8, GIRK (G protein-gated inwardly rectifying potassium channel) thallium flux, FluoZin2; at 10 µM; stronger effect = higher value; submaximal glutamate (EC20) added with thallium
# Chain of Metabotropic glutamate receptor 8 (Rattus norvegicus) (P70579 whole entry, looked up): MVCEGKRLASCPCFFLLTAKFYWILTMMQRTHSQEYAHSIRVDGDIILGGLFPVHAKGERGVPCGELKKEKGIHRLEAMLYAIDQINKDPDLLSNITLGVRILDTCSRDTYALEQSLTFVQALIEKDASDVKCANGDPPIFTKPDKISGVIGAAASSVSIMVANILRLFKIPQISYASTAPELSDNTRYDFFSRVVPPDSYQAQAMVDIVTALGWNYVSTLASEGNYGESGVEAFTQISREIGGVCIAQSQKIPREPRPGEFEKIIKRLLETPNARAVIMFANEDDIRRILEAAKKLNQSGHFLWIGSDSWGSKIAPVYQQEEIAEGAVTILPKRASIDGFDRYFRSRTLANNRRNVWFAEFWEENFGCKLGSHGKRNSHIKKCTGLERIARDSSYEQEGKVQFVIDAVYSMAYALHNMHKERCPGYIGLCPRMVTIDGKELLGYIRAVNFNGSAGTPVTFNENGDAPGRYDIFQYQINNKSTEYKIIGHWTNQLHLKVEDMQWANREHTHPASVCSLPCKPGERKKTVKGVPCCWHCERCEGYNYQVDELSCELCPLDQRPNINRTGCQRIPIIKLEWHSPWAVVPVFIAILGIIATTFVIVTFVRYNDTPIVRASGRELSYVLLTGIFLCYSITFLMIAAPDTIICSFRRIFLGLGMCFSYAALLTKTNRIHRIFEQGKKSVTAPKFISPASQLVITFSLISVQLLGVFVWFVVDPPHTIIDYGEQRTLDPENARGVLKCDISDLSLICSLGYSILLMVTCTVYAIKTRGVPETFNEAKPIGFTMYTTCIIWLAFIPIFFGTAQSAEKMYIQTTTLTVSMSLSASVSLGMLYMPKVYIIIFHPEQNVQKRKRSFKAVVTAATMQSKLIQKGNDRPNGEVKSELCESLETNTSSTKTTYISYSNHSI
row,Compound,z-score
1,O=C(Oc1ccc(N2C(=O)CCC2=O)cc1)c1ccco1,-0.374
2,O=C(NC(=S)Nc1ccccc1N1CCOCC1)c1ccc([N+](=O)[O-])cc1,0.377
3,Cc1cccc2sc(NC(=O)C3CCCO3)nc12 (centres undefined),-0.212
4,CCN(CC)S(=O)(=O)c1ccc(N2CCCCC2)c(NC(=O)/C(C#N)=C/c2ccc(OC)cc2)c1,-0.0436
5,O=C1C2C(c3ccccc3)C=CC(c3ccccc3)C2C(=O)N1CCCO (centres undefined),-0.894
6,Cc1ccc(NS(=O)(=O)c2ccc3c(c2)C(=O)c2ccccc2C3=O)c(C)c1,-0.0521
7,CN1C(=O)c2ccc(NC(=O)c3ccc(N4CCCCC4)c([N+](=O)[O-])c3)cc2C1=O,-0.139
8,Cc1sc2nc(CN3CCCC3)nc(N3CCC(C(N)=O)CC3)c2c1C,-0.212
9,CC1CCC2(CC1)C(Nc1cccc(Cl)c1)=NC(=S)N2CC#N (centres undefined),2.23
10,COc1ccc(/C=N/n2c(-c3cccs3)n[nH]c2=S)cc1,2.46
11,N#Cc1c(N)nc(SCc2ccccc2)c(C#N)c1-c1ccco1,11.4 (active)
12,CCCOc1ccc(C2c3c(oc4ccccc4c3=O)C(=O)N2CCN(CC)CC)cc1OC (centres undefined),0.615
13,CCC(C)n1c(SCC(=O)NC(=O)Nc2ccc3c(c2)OCCO3)nc2ccccc2c1=O (centres undefined),4.47 (active)
14,CCCCNC(=S)NNC(=O)c1csc2c1CCC(C)C2 (centres undefined),0.319
15,O=c1[nH]c2cccnc2n1Cc1ccccc1,-0.166
16,CCN1CCCC1CNC(=O)C(=O)Nc1cccc(OC)c1 (centres undefined),2.04
17,O=C(CCSc1ccc(Cl)cc1)NC1CCCCC1,-0.109
18,CCOC(=O)c1ccc(NC(=S)NC(=O)c2nn(CC)cc2Br)cc1,1.17
19,COc1ccc(C2CC(c3ccc(Cl)cc3Cl)Nc3nc(N)nn32)cc1 (centres undefined),1.46
20,CN(C)/C=N/c1c(C#N)cnn1-c1ncnc2sc(-c3ccccc3)cc12,0.831
21,FC(F)Oc1ccccc1NC(=S)NCc1ccco1,0.0626
22,COC(=O)c1sccc1NC(=O)CSc1cc(Cl)ccc1Cl,-0.165
23,Cc1nc2c(C)cccc2cc1C(=O)N/N=C/c1cccc([N+](=O)[O-])c1,-0.361

row,Compound,z-score
1,Nc1nonc1C(=O)NCCNCc1cc(Br)ccc1OCc1ccccc1F,4.61 (active)
2,O=C(c1ccc2c(=O)n(Cc3ccco3)c(=S)[nH]c2c1)N1CCN(Cc2ccccc2)CC1,0.611
3,O=C(CN1C(=O)COc2ccccc21)NCCCN1CCc2ccccc2C1,0.383
4,COc1cc(/C=C2\SC(=S)NC2=O)ccc1OS(=O)(=O)c1ccccc1,15.1 (active)
5,Cc1ccccc1-c1nnc(Cc2ccccc2)o1,-0.211
6,COc1cccc(CNC(=O)Cc2nc3nc(C)cc(C)n3n2)c1,-0.187
7,CCC1(C)CC(c2csc(N)n2)CCO1 (centres undefined),2.98
8,Fc1ccccc1NC(=S)NN(Cc1ccccc1)c1ccccc1,5.03 (active)
9,Cc1ccc(-c2nc3ncccc3o2)cc1NC(=O)Cc1ccc(Cl)cc1,0.497
10,CCN1CCN(Cc2c(O)ccc3c(=O)c(-c4ccc(OC)c(OC)c4)c(C)oc23)CC1,-0.348
11,CC1(C)CC(=S)Nc2ccccc2S1,7.97 (active)
12,Cc1ccccc1-c1nc(CN2CCC(C(=O)NCC3CCCO3)CC2)c(C)o1 (centres undefined),-0.924
13,CC(=O)c1cccc(NC(=O)Cn2cc3c(n2)CCCC3)c1,-0.279
14,COc1cccc2sc(Nc3nc(-c4cc5ccccc5oc4=O)cs3)nc12,0.111
15,CCc1nc(C)cn1S(=O)(=O)c1cc(Br)c(C)cc1OC,-0.193
16,Cc1cccc(/C=C/C(=O)c2cc(Br)ccc(=O)c2O)c1,2.75
17,CN1CCN(/C=C2\SC(=S)NC2=O)CC1,-0.54
18,Cc1ccc(S(=O)(=O)NC(Cc2c[nH]c3ccccc23)C(=O)O)cc1 (centres undefined),-0.0187
19,CN1CCN(S(=O)(=O)c2ccc(Br)s2)CC1,-0.0381
20,Cc1ccc(NC(=O)CSc2nc3ccccc3c3nc(CCc4c(C)n[nH]c4C)nn23)cc1F,-0.264
21,CC(=O)c1cccc(NC(=O)CN(c2cccc(F)c2)S(C)(=O)=O)c1,-0.268
22,O=C(O)C1C2C=CC(O2)C1C(=O)Nc1ccc(S(=O)(=O)N2CCc3ccccc32)cc1 (centres undefined),-0.0204
23,CN=Cc1nc(-c2ccccc2)oc1O,1.62

row,Compound,z-score
1,O=C(N/N=C/c1ccco1)c1cc([N+](=O)[O-])cc([N+](=O)[O-])c1,0.778
2,CC(=O)Nc1ccc(S(=O)(=O)Nc2nnc(C(C)(C)C)s2)cc1,0.307
3,O=C(COc1ccccc1)NCCc1cn2ccsc2n1,0.183
4,Cc1ccc(CNC(=O)c2cc3c(C)nc4ccccc4c3o2)cc1,0.19
5,O=S(=O)(Nc1cccc2nsnc12)c1ccccc1,0.265
6,CC(CCc1ccccc1)NC(=O)C(Cc1ccccc1)NS(=O)(=O)c1cccs1 (centres undefined),-0.446
7,COc1cc(NC(=O)Cn2nnc(-c3ccncc3)n2)cc(OC)c1,0.284
8,Cc1ccc(-c2cc3cccc[n+]3cc2-c2ccc(C)cc2)cc1,-0.0109
9,c1cncc(C(c2nnnn2C2CCCC2)N2CCN(Cc3ccc4c(c3)OCO4)CC2)c1 (centres undefined),0.0897
10,COC(=O)c1cccc(-n2c(C)cc(C=O)c2C)c1,-0.0226
11,CCOC(=O)C1=C(N)c2ccccc2CC1C(C)C (centres undefined),-0.175
12,Cc1cccc(-n2c(C)cc(/C=N/O)c2C)c1,-0.205
13,CCn1c(-c2cc(C3CC3)nc3ccccc23)n[nH]c1=S,-0.258
14,Cc1nc(N2CCN(C)CC2)c2c(C)c(C(=O)Nc3ccc(C)c(F)c3)sc2n1,-0.555
15,CC(C)CCNC(=O)c1ccc(CSCc2cccc(F)c2)o1,-3.86 (active)
16,O=C(c1ccco1)N1CCN(Cc2nc3ccccc3c(=O)n2-c2ccc(F)cc2)CC1,0.209
17,CC(C)CC(=O)NC(=S)N(Cc1ccccc1)Cc1ccccc1,8.66 (active)
18,Cc1cccc(OCC(O)CN2C(C)(C)CC(O)CC2(C)C)c1 (centres undefined),9.44 (active)
19,CC(=O)N1N=C(c2ccc(C)cc2)OC1c1ccc(C(C)C)cc1 (centres undefined),-0.402
20,O=C(NC(=S)Nc1ccccc1N1CCCC1)c1ccccc1[N+](=O)[O-],7.29 (active)
21,Cn1c2ccccc2c2cc(C(=O)NNS(=O)(=O)c3ccc(F)cc3)sc21,5.09 (active)
22,O=C(O)CCn1c(SCc2ccccc2)nc2ccccc21,-0.0963
23,CCOC(=O)c1nn(-c2ccc(F)cc2)c2nc(Nc3ccccc3)cc(=O)n12,-0.123
